VP16 counter – VP16 counterscreen qHTS for inhibitors of ROR gamma transcriptional activity | Potency, µM (titrated, usually from 53.6 µM), without a hit: at the top dose activity, negative = inhibition, hits mostly inhibitors | 310,000 compounds, 3.5% hits | Drosophila S2 Gal4-VP16 UAS-luciferase, luminescence, 20 h;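 also: Gal4-VP16 expression switched on by copper sulfate through the metallothionein promoter; potency is read from the fitted curve at half-maximal effect; % is scaled to controls: 0 for no effect and ±100 for the full control effect; nearly all actives have a fitted effect of over 50% in size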
IL1B secr inh – qHTS for Inhibitors of Inflammasome Signaling: IL-1-beta AlphaLISA Primary Screen; 360,000 compounds, 4.7% hits; AID 743279, 2014; activity change, % at 57.5 µM; THP-1 LPS/ATP IL-1B secretion, AlphaLISA, 16 h; stronger effect = lower value; in the data active = activity change below about -50%; inconclusive = mostly about -30% to -49%; also: % is scaled to controls: 0 for no effect and ±100 for the full control effect
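THP-1 cells pretreated 1 hr with compounds (up to 57.5 uM final), then stimulated with LPS (250 ng/mL final) plus ATP (1.25 mM final); secreted IL-1B measured by AlphaLISA after 16 hr, decreased signal indicating inhibition.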
MCF10A rereplic – A quantitative high throughput screen for small molecules that induce DNA re-replication in MCF 10a normal breast cells. AID 624296, 2012. MCF 10A DNA re-replication, Hoechst nuclear intensity, 48 h. 350,000 compounds, 2.9% hits. Potency, µM (titrated, usually from 46.1 µM), without a hit: at the top dose activity, positive = re-replication, actives largely listed as activators; also: potency is read from the fitted curve at half-maximal effect; % of control where 0% means no effect; nearly all actives have a fitted effect of over 50% in size
RORgamma inh – qHTS for inhibitors of ROR gamma transcriptional activity. Nuclear receptor ROR-gamma (Mus musculus), P51450. Drosophila S2 Gal4-RORgamma UAS-luciferase reporter, 20 h. Potency, µM (doses to about 53.6 µM), without a hit: at the top dose activity change, negative = inhibition, usual class: inhibitors. 310,000 compounds, 5.4% hits. AID 2551, 2010; also: potency is read from the fitted curve at half-maximal effect; % is scaled to controls: 0 for no effect and ±100 for the full control effect; nearly all actives have a fitted effect of over 60% in size
Target sequence (P51450 whole entry, looked up, the tested form may be a part): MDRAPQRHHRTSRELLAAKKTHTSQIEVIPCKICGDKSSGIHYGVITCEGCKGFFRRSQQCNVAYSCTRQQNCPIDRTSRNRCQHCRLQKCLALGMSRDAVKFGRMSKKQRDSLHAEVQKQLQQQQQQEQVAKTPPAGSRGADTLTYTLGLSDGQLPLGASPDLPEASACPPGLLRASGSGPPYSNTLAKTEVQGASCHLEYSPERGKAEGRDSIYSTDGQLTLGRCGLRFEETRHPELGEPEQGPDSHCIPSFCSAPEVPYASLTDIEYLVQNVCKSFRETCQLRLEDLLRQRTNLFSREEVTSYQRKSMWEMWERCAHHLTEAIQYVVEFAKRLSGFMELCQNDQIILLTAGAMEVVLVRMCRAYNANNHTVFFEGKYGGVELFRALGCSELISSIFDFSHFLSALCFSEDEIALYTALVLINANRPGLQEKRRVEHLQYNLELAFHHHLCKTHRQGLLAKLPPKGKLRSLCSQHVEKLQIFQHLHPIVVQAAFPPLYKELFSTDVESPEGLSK
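Stable Schneider cell line, Gal4 DNA-binding domain fused to ROR gamma, UAS-luciferase. Cmpd 1 hr RT → CuSO4 700 uM final → 20 hr RT → luciferase reagent 10 min → luminescence.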
SW480 rerep – A quantitative high throughput screen for small molecules that induce DNA re-replication in SW480 colon adenocarcinoma cells; SW480 DNA re-replication, Hoechst DNA content imaging, 48 h; Potency, µM (doses to about 46.1 µM), without a hit: at the top dose re-replication activation, actives largely listed as activators; 340,000 compounds, 1.8% hits; also: potency is read from the fitted curve at half-maximal effect; % of control where 0% means no effect; nearly all actives have a fitted effect of over 55% in size
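Readout is total intensity of Hoechst-stained nuclei, excited at 405 nm and collected at 500-530 nm. Compound treatment lasted 48 hr at 37 C in 5% CO2 before staining.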
Starred values were filed as active, the others as inactive; ? = inconclusive; . = no result given; [ ] = dose if it differs, or a comment. In the library only some 11% were active in any assay of this set; here they are far more common. Unless noted, calls follow the shape of the dose curve; as a rule, active = well fitted curve in the direction sought with a large enough effect; inconclusive = small, poorly fitted or top-dose-only effect, or another doubt; inactive = no such curve, though single readings can be large; an effect the other way counts as inactive or inconclusive.

SMILES | VP16 counter | IL1B secr inh | MCF10A rereplic | RORgamma inh | SW480 rerep
COc1c(Cl)cnn(-c2ccccc2)c1=O | 0% | -75* | ? | -14% | ?
N#C/C(=C/c1ccc(-c2ccccc2)o1)c1nc(-c2cccs2)cs1 | 0.1µM* | 0 | ? | ? | 4%
Cc1nn(CC2CC2)c(=O)n1-c1ccccc1 | 0% | -53* | -6% | -14% | -7%
CC[C@H](C)[C@H](NC(=O)[C@H](CO)NC(=O)[C@H](CC(C)C)NC(=O)[C@@H]1CCCN1C(=O)[C@@H]1CCCN1C(=O)[C@H](CC(=O)O)NC(=O)[C@@H](N)CC(=O)O)C(=O)N[C@@H](CC(=O)O)C(=O)N[C@@H](CC(C)C)C(=O)N[C@H](C(=O)N[C@@H](Cc1ccccc1)C(=O)N[C@@H](Cc1cnc[nH]1)C(=O)N[C@@H](CC(C)C)C(=O)N[C@@H](CC(C)C)C(=O)N[C@@H](CCCNC(=N)N)C(=O)N[C@H](C(=O)N[C@@H](CC(C)C)C(=O)N[C@@H](CC(C)C)C(=O)N[C@@H](CCC(=O)O)C(=O)N[C@@H](CC(C)C)C(=O)N[C@@H](C)C(=O)N[C@@H](CCCNC(=N)N)C(=O)N[C@H](C(=O)N[C@@H](CCC(N)=O)C(=O)N[C@@H](CO)C(=O)N[C@@H](CCC(N)=O)C(=O)N[C@@H](CCCNC(=N)N)C(=O)N[C@@H](CCC(=O)O)C(=O)N[C@@H](CCCNC(=N)N)C(=O)N[C@@H](C)C(=O)N[C@@H](CCC(=O)O)C(=O)N[C@@H](CCC(N)=O)C(=O)N[C@@H](CC(N)=O)C(=O)N[C@@H](CCCNC(=N)N)C(=O)N[C@H](C(=O)N[C@H](C(=O)N[C@@H](Cc1ccccc1)C(=O)N[C@@H](CC(=O)O)C(=O)N[C@@H](CO)C(=O)N[C@H](C(N)=O)C(C)C)[C@@H](C)CC)[C@@H](C)CC)[C@@H](C)O)[C@@H](C)O)[C@@H](C)O | -3% | . | . | 15% | .
CCOc1ccc(S(=O)(=O)n2ccnc2C)cc1 | -5% | . | . | 6% | .
CC(/C=N/NC(=O)c1cc(C(C)(C)C)[nH]n1)=C\c1ccccc1 | 2% | -22 | ? | 14% | 2%
Cc1cc2occ(CC(=O)N(CC(C)C)c3c(N)n(Cc4ccccc4)c(=O)[nH]c3=O)c2cc1C | . | -23 | ? | . | -88%
CN(CCc1ccccc1)C(=O)c1ccc(NC(=O)Cc2ccc(NC(=O)C3CCCN(C(=O)C4CC4)C3)cc2)cc1 (configuration not stated) | . | -6 | -16% | . | 18µM*
FC(F)(F)Oc1ccc(NC(=S)Nc2ccccc2N2CCOCC2)cc1 | ? | 21 | 29% | 7.9µM* | 8%
Cc1cccc(C(=O)O/N=C(\N)Cc2ccc([N+](=O)[O-])cc2)c1 | ? | -7 | 19% | ? | -3%[9.22 µM]
COc1ccc(-c2cc(-c3ccccc3)c(C#N)c(S(C)(=O)=O)n2)cc1 | -28% | -96* | ? | ? | ?
Cc1nc(C)c(C(=O)N/N=C/c2c[nH]c3ccccc23)s1 | -2% | 22 | ? | -10% | ?
CCOC(=O)C1CCCN(C(=O)c2ccc(Cn3c(=S)[nH]c4cc(C(=O)OC)ccc4c3=O)cc2)C1 (configuration not stated) | 25% | -2 | 16µM* | -32% | ?
O=C(COC(=O)/C=C/c1cccc(Cl)c1)NCCc1ccc(Cl)cc1Cl | -5% | 0 | -2% | -15% | 0%
CCn1cc(/C=C(\NC(=O)c2ccccc2)C(=O)N2CCOCC2)c2ccccc21 | -3% | 52 | 2% | -12% | -9%
N#Cc1ccc(-c2nc3c4ccccc4ccn3c2Cc2cccc(Cl)c2)cc1 | . | 24 | . | . | .
Cc1ccc(NC(=S)/N=C(\N)Nc2nc(C)c3ccccc3n2)cc1C | 1µM* | 19 | 12% | 1µM* | 1%
Cc1ccc(NC(=O)CNc2cccc(Br)c2)cc1S(=O)(=O)N1CCOCC1 | . | -52* | 3% | . | 9%
O=C(NC1CCCC1)C(C1CC1)n1c(-c2ccncc2)nc2ccccc21 (configuration not stated) | . | 12 | . | . | .
c1ccc(-c2nn3c(Cn4cnc5ccccc54)nnc3s2)cc1 | 12%[0.365 µM] | -1 | -6% | 0.071µM* | 0%
O=C(CCC1CCN(C(=O)CC2=CCCCC2)CC1)NCc1ccc(F)cc1 | . | 1 | . | . | .
COCCn1c(=S)[nH]c2cc(C(=O)NC3CCCC(C)C3C)ccc2c1=O (configuration not stated) | . | 2 | . | . | .
C=CCn1c(O)c(N=NC(=O)c2ccccc2NS(=O)(=O)c2cccs2)c2ccccc21 | -19% | 23 | 4% | ? | 1%
S=c1[nH]c(-c2ccccc2)cn1/N=C/c1ccncc1 | -14% | -9 | -2% | 6.3µM* | -1%
O=C(O)c1ccccc1Sc1c([N+](=O)[O-])cc(C(F)(F)F)cc1[N+](=O)[O-] | ? | -67* | ? | ? | 5%
SMILES | VP16 counter | IL1B secr inh | MCF10A rereplic | RORgamma inh | SW480 rerep
C[C@]12c3[nH]c4ccc(Cl)cc4c3CCN1C(=O)[C@@H](CC(=O)NCCN1CCOCC1)C[C@@H]2C(=O)N1CCCCC1 | . | -22 | -8% | . | -18%
O=C(CSc1nc2cc(C(=O)O)ccc2c(=O)n1-c1ccc(F)cc1)Nc1ccc(F)c(F)c1F | -21% | 6 | -3% | 29% | -88%
O=C(Nc1c2c(nn1-c1ccccc1)CS(=O)(=O)C2)c1ccc(Br)o1 | . | 14 | . | . | .
Clc1ccc(-c2cnc3n2CCCCC3)cc1 | ? | ? | -1% | 5.6µM* | -10%
O=C(Nc1nnc(C2CC2)s1)C1CCCCC1 | . | 15 | 3% | . | -6%
COc1ccc(-n2ncc(Cl)c(Cl)c2=O)cc1 | ? | -107* | 0.82µM* | 2µM* | 3%
O=C(NCCc1ccccc1)c1cc([N+](=O)[O-])ccc1N1CCOCC1 | . | -18 | 1% | . | 4%
CCOc1ccc2nc(NC(=O)c3ccc(C)o3)sc2c1 | . | -30 | 11% | . | -9%
S=c1[nH]cc(-c2ccccc2)n1-c1cccc(Cl)c1 | 4.5µM* | -4 | 21% | 2.5µM* | -4%
C=CCc1c(C)nc(-c2ccccc2)nc1Nc1ccc(O)cc1 | -26% | -97* | ? | -12% | 30%
CN(Cc1ccccc1)C(=O)c1cccc(NC(=O)Cc2ccc(NC(=O)C3CCN(C(=O)CCc4ccccc4)CC3)cc2)c1 | . | -3 | 0% | . | 4%
CCn1c(C(=O)N2CCCC(C(=O)NCCc3ccc(C)cc3)C2)cc2sccc21 (configuration not stated) | -7% | -54* | ? | ? | ?
COc1ccc2c(c1OC)C(=O)OC2Nc1nc(-c2ccc([N+](=O)[O-])cc2)cs1 (configuration not stated) | ? | -8 | 5% | 0% | -2%
CCNC(=O)c1c(NC(C)=O)sc2c1CCCC2 | -6% | -9 | -2% | 1% | 1%[9.22 µM]
O=C(CN1C(=O)C2(OCCO2)c2cc(Br)ccc21)NO | . | -55* | -1% | . | 5%
C=CC(C)(C)c1c2occc2c(O)c2ccc(=O)oc12 | . | 44 | ? | . | ?
Cc1nnc2ccc(-c3cccc(NC(=O)c4ccc(Br)o4)c3)nn12 | 3% | -65* | 12% | 1% | -20%
Cc1cccc(N2C(=O)CCC2=O)c1 | -4% | -9 | -10% | -9% | 1%
COc1cc(/C=N/Nc2nncn2N)ccc1OCc1c(C)no[n+]1[O-] | ? | 23 | 18µM* | ? | 1%
c1ccc(-c2noc(C3CCCCC3)n2)nc1 | -27% | -4 | ? | 3.5µM* | 2%
CCCCNC(=S)NNC(=O)c1csc(C(C)C)c1 | ? | -3 | 0% | 7.9µM* | -3%
COc1ccc(OC)c(NC(=O)CCN2CCN(C)CC2)c1 | 9% | 20 | 1% | 3% | -9%
CC(=O)NC(=S)Nc1cc(C(F)(F)F)ccc1N1CCOCC1 | ? | -61* | 3% | 13µM* | 2%
CCN(CC)S(=O)(=O)c1ccc(N2CC(C(=O)N3Cc4ccccc4CC3C(N)=O)CC2=O)cc1 (configuration not stated) | . | -7 | -4% | . | -10%

High-throughput results (PubChem BioAssay)
